Measurements: PubChem BioAssay AID1510 (The Scripps Research Institute Molecular Screening Center, 2009)
About 570 (0.26%) of roughly 220,000 compounds were called active. The sample holds actives, similar compounds and a random draw of the others, so the mix is not that of the screen. A number with no mark means an inactive call. Rule as the data show it: active = inhibition above about 29%; inactive = the rest.

Biological target: Sphingosine 1-phosphate receptor 4 (Homo sapiens) (UniProt O95977)
Assay: blockers of human S1P4 receptor – cell-based, primary screen (AID 1510);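 also: 0% = wells stimulated with agonist and 100% = vehicle wells without agonist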
Conditions: S1P4-expressing cells, antagonist mode, reporter read-out; at 4.98 µM; stronger effect = higher value

Sequence of Sphingosine 1-phosphate receptor 4 (Homo sapiens) (O95977 whole entry, looked up): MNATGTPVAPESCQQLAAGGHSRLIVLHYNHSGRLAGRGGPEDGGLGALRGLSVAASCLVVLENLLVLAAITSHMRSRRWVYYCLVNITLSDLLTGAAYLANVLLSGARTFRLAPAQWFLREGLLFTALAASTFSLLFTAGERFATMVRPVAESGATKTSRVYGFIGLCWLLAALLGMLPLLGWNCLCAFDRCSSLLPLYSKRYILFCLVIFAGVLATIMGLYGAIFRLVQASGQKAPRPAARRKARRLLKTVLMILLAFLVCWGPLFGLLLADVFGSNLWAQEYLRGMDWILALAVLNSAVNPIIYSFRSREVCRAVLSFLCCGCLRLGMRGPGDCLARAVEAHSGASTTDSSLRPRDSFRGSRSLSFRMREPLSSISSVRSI

Q: How did the inhibition turn out when `CC(C)(C)c1ccc(/C=C2\Oc3c(ccc(O)c3CN3CCN(CCO)CC3)C2=O)cc1` was run?
A: 12.8%

Q: With `COc1ccc(C[C@H]2CN3C(=NC[C@H]3C)N2CCNC(=O)CCC2CCCCC2)cc1` as the compound, how does the inhibition read?
A: -5.06%

Q: Which inhibition does the source give for `O=C(O)c1ccn(COc2ccc(Br)cc2)n1` here?
A: 3.75%

Q: With `CCOc1ccc(C(=O)Nc2cccc(-c3ccc4nncn4n3)c2)cc1` as the compound, how does the inhibition read?
A: 0.94%

Q: `COc1ccc(NC(=O)/C(Cl)=C(/Cl)S(=O)Cc2ccc(C)cc2)cn1` (stereo not given) was tested. Which inhibition did it give?
A: 59.5% (active)

Q: With `COC(=O)CC1=NN(c2nc(C)cc(C)n2)C(=O)C1` as the compound, how does the inhibition read?
A: -14.2%

Q: For `O=C(CSc1ncn[nH]1)Nc1nc(-c2cccc([N+](=O)[O-])c2)cs1`, which inhibition is on record?
A: 0.29%

Q: Which inhibition does the source give for `O=C(Nc1nnc(C2COc3ccccc3O2)o1)c1ccc(F)cc1` (stereo not given) here?
A: -4.96%

Q: Which inhibition does the source give for `Cc1ccc(CCC(=O)Nc2ncc(Cc3cc(Cl)ccc3Cl)s2)o1` here?
A: -6.95%

Q: `C=CCOCCN(C)C1=NS(=O)(=O)c2ccccc21` was tested. Which inhibition did it give?
A: -5.99%

Q: How did the inhibition turn out when `CC1(C)CCCC2=C1CC1C(=O)N(c3ccccc3)C(=O)C1C2` (stereo not given) was run?
A: -11.5%

Q: Which inhibition does the source give for `COc1cc(NC(=O)CN(C)S(=O)(=O)c2ccc3nc(C)sc3c2)cc(OC)c1` here?
A: -2.8%

Q: With `Cc1nc([N+](=O)[O-])cn1CC(=O)Nc1ccc2c(c1)OCO2` as the compound, how does the inhibition read?
A: -4.57%

Q: Which inhibition does the source give for `CN1C(=O)C(CC(=O)Nc2ccccc2)S/C1=N/c1nccs1` (stereo not given) here?
A: -20.3%

Q: `Cc1nn(-c2ccccc2)c(C)c1NC(=O)CCl` was tested. Which inhibition did it give?
A: -19.8%

Q: Which inhibition does the source give for `COc1ccc(CS(=O)/C(Cl)=C(/Cl)C(=O)Nc2ccc(OC)nc2)cc1` (stereo not given) here?
A: 95.9% (active)

Q: `O=C(Nc1ccc(F)cc1F)N1CCCN(CCOc2ccccc2)CC1` was tested. Which inhibition did it give?
A: 6.19%

Q: `CC(NCc1ccccc1OC1CCCC1)c1ccccc1` (stereo not given) was tested. Which inhibition did it give?
A: 27.7%

Q: How did the inhibition turn out when `O=C(/C=C/c1ccc(Cl)c([N+](=O)[O-])c1)c1cccnc1` was run?
A: 2.24%

Q: For `COc1ccc(N2CCC(CNC(=S)Nc3c(C)cccc3C)C2)cc1` (stereo not given), which inhibition is on record?
A: 4.09%

Q: Which inhibition does the source give for `C[C@H](NC(=O)OC(C)(C)C)c1nnc(SCC(N)=O)o1` here?
A: -7.8%

Q: Which inhibition does the source give for `Cc1cc(C(=O)Nc2c(C)n(C)n(-c3ccccc3)c2=O)cs1` here?
A: -8.59%

Q: Which inhibition does the source give for `CC(=O)c1cccc(NC(=O)[C@@H](NC(N)=O)C(C)C)c1` here?
A: -13.9%

Q: With `O=C1Nc2cc(Cl)c(Cl)cc2N(O)N1c1ccccc1Cl` as the compound, how does the inhibition read?
A: -11.4%

Q: With `O=c1c2cc3c(=O)n(CC4CCCO4)c(=O)c3cc2c(=O)n1CC1CCCO1` (stereo not given) as the compound, how does the inhibition read?
A: 1.15%

Q: `Cc1cccc(N2CCN(C(=O)c3ccccc3NC(=O)C3CCCCC3C(=O)O)CC2)c1` (stereo not given) was tested. Which inhibition did it give?
A: -7.71%

Q: Which inhibition does the source give for `CCCCCCCC(=O)NC(Nc1ccccc1OC)C(Cl)(Cl)Cl` (stereo not given) here?
A: 8.46%

Q: For `Cc1ccc(NC(=O)CC2C(=O)N(Cc3ccccc3)C(=S)N2NC(=O)c2cccc(F)c2)c(C)c1` (stereo not given), which inhibition is on record?
A: 6.19%

Q: How did the inhibition turn out when `CCNC(=O)COC(=O)CCNC(=O)c1cccc(C)c1` was run?
A: -16.4%

Q: How did the inhibition turn out when `Brc1ccc(-c2nn[nH]n2)cc1` was run?
A: 11.9%

Q: `Cc1nn(CC#N)c(=O)n1N(C)c1ncc(C(F)(F)F)cc1Cl` was tested. Which inhibition did it give?
A: -4.17%

Q: How did the inhibition turn out when `S=C(NCC1CCCO1)N1CCN(c2ccc(Cl)c(Cl)c2)CC1` (stereo not given) was run?
A: 4.85%

Q: For `CCn1nnnc1SCC(=O)c1ccc(C)cc1C`, which inhibition is on record?
A: -2.87%

Q: With `Cc1ccc(C(=O)Nc2sc(Cc3ccc4c(c3)OCO4)c(C)c2C(N)=O)cc1` as the compound, how does the inhibition read?
A: -11.1%

Q: With `CCn1cc(-c2cc(C(=O)O)on2)c(C)n1` as the compound, how does the inhibition read?
A: -15.2%

Q: For `N#Cc1c(-c2cccs2)nc(SCC(=O)c2ccc(Br)cc2)[nH]c1=O`, which inhibition is on record?
A: 15.8%

Q: `CN(C)c1ccc(/C=C/C(=O)c2ccc(O)cc2)cc1[N+](=O)[O-]` was tested. Which inhibition did it give?
A: 6.74%

Q: For `Cc1cc(C)cc(Oc2nc3c(C)cccn3c(=O)c2/C=C(\C#N)C(=O)NC2CCS(=O)(=O)C2)c1` (stereo not given), which inhibition is on record?
A: -10.8%

Q: For `O=C(CCN1C(=O)C2C3C=CC(C3)C2C1=O)Oc1ccc2ccccc2c1` (stereo not given), which inhibition is on record?
A: 0.5%

Q: How did the inhibition turn out when `CCc1ccc2ncc(C(=O)c3ccccc3)c(N3CCOCC3)c2c1` was run?
A: -14.8%

Q: With `Cc1onc(NC(=O)c2ccc([N+](=O)[O-])o2)c1Br` as the compound, how does the inhibition read?
A: 28.1%

Q: How did the inhibition turn out when `COc1ccc(Nc2nc(-c3ccccc3)cs2)cc1` was run?
A: -20.3%

Q: With `Cn1nnnc1NCc1ccc(Cl)c(Cl)c1` as the compound, how does the inhibition read?
A: 4.37%

Q: Which inhibition does the source give for `O=S(=O)(NCCc1ccc(F)cc1)c1cccc2cccnc12` here?
A: -18.1%

Q: Which inhibition does the source give for `CCC(C)(C)NC(=O)C(c1ccc(O)cc1)N(C(=O)Cn1nnc2ccccc21)c1ccc(NC(C)=O)cc1` (stereo not given) here?
A: -9.34%

Q: How did the inhibition turn out when `COCC(=O)Nc1cc(C(=O)OC)cc(C(=O)OC)c1` was run?
A: -10.1%

Q: `COc1cc(C(=O)N2C(=O)c3cccc(N)c3C2=O)cc(OC)c1OC` was tested. Which inhibition did it give?
A: 6.71%

Q: For `CC[C@H]1CN2CCc3cc(OC)c(OC)cc3[C@@H]2C[C@@H]1C[C@H]1NCCc2cc(OC)c(OC)cc21`, which inhibition is on record?
A: 82.3% (active)

Q: Which inhibition does the source give for `CNS(=O)(=O)c1ccc(NC(=O)C2CC(=O)N(c3ccc(Cl)cc3)C2)cc1` (stereo not given) here?
A: 12.8%

Q: For `O=C(CO/N=C/c1ccccc1O)NNC(=O)c1ccccc1Cl`, which inhibition is on record?
A: -12.4%

Q: For `O=S1(=O)CCC(NC(=S)SCc2ccccc2Br)C1` (stereo not given), which inhibition is on record?
A: -3.75%

Q: Which inhibition does the source give for `CCOc1ncccc1C(=O)N(CC)CC(=O)Nc1ccc(NC(C)=O)cc1` here?
A: -27.8%

Q: Which inhibition does the source give for `CCCc1nc2c(C)cc(-c3nc4ccccc4n3C)cc2n1Cc1ccc(-c2ccccc2C(=O)O)cc1` here?
A: -1.52%

Q: With `CCOc1ccc2nc(C(=O)N3CCCC(C)C3)sc2c1` (stereo not given) as the compound, how does the inhibition read?
A: 14.6%

Q: For `O=C(/C=C/c1cccc([N+](=O)[O-])c1)NCCSCc1ccco1`, which inhibition is on record?
A: -14.7%

Q: `Cc1cc(NC(=O)CSCc2ccccc2C)no1` was tested. Which inhibition did it give?
A: -4.86%

Q: How did the inhibition turn out when `Cc1nc2ccccc2n1CC(=O)N/N=C/c1cccs1` was run?
A: -34.3%

Q: Which inhibition does the source give for `FC(F)Oc1ccccc1NC(=S)Nc1cccc(Cl)c1Cl` here?
A: 5.26%

Q: Which inhibition does the source give for `CCc1c(C)nc2cc(-c3cccs3)[nH]n2c1=O` here?
A: 48.1% (active)

Q: How did the inhibition turn out when `CC1CC2=C(CC1/C=N/NC(N)=S)C(C)(C)CCC2` (stereo not given) was run?
A: 29.9% (active)

Q: With `Cc1cc(/C=N/NC(N)=O)c(C)n1C1CCCCC1` as the compound, how does the inhibition read?
A: 16.8%

Q: For `Cn1c(=O)c2c(nc(N/N=C/c3cccs3)n2Cc2ccc(Br)cc2)n(C)c1=O`, which inhibition is on record?
A: -19.2%

Q: Which inhibition does the source give for `COc1ccc(NC(=O)COC(=O)c2ccncc2)c(OC)c1` here?
A: -5.29%

Q: Which inhibition does the source give for `COc1ccccc1CNC(=O)Cn1c(=O)oc2cc(Cl)ccc21` here?
A: 0.8%

Q: Which inhibition does the source give for `CCOC(=O)/C=C/C(=O)OCC(=O)NC(c1ccccc1)c1ccccc1` here?
A: 36.3% (active)

Q: `Cc1ccc(NC(=O)OCc2cncs2)cc1` was tested. Which inhibition did it give?
A: 6.88%

Q: `O=c1c2cc(-c3ccccc3)sc2nc2n1N=C(c1cccs1)CS2` was tested. Which inhibition did it give?
A: -3.31%

Q: `CC(C)N(C(=O)c1ccc(-c2ccccc2F)cc1)C(C)C` was tested. Which inhibition did it give?
A: 26.9%

Q: For `NC(=O)N/N=C\c1cccs1`, which inhibition is on record?
A: -18.6%

Q: `FC(F)(F)c1cccc(-c2nc(COc3ccc(Cl)cc3Cl)no2)c1` was tested. Which inhibition did it give?
A: -7.31%

Q: With `CCOC(=O)Cc1csc(NC(=O)CSc2ccc(Br)cc2)n1` as the compound, how does the inhibition read?
A: -7.78%

Q: With `CC(=O)N1CCN(S(=O)(=O)c2c(F)cc(F)c(Cl)c2F)CC1` as the compound, how does the inhibition read?
A: 6.68%

Q: How did the inhibition turn out when `CC(C)c1ccc(N2CCN(C(=O)c3ccccc3NC(=O)/C=C(\C(=O)O)c3ccccc3)CC2)cc1` was run?
A: 96% (active)

Q: `CSc1cccc(NC(=O)C2CCCN2S(=O)(=O)c2ccc3c(c2)CCC(=O)N3)c1` (stereo not given) was tested. Which inhibition did it give?
A: -15%

Q: How did the inhibition turn out when `O=C(Nc1ccccc1)OCc1cc(-c2ccc(Cl)cc2)on1` was run?
A: -6.25%

Q: With `O=C(/C=C/c1ccc(Cl)cc1Cl)c1cccnc1` as the compound, how does the inhibition read?
A: 47.2% (active)

Q: With `O=C(CSc1cccc[n+]1[O-])NCCCc1ccccc1` as the compound, how does the inhibition read?
A: 14.6%

Q: Which inhibition does the source give for `Cc1ccc(COc2ccc(/C=N/NC(=O)CN3CCCCC3)cc2)cc1` here?
A: -8.97%

Q: `Cc1ccc2c(c1)C1CN(C)CCC1N2C(=S)Nc1ccc(Cl)cc1Cl` (stereo not given) was tested. Which inhibition did it give?
A: -21%

Q: With `O=C(NCCCc1ccccc1)C1CCC(CNc2c(N3CCCCC3)c(=O)c2=O)CC1` (stereo not given) as the compound, how does the inhibition read?
A: 0.07%

Q: With `COc1ccc(NC(=S)Nc2ccccc2Cl)cn1` as the compound, how does the inhibition read?
A: -10.6%

Q: How did the inhibition turn out when `CC(C)NC(=S)N1CCN(S(C)(=O)=O)CC1` was run?
A: -10.4%

Q: For `CN(C)CCNC(=O)Cc1ccc([N+](=O)[O-])cc1`, which inhibition is on record?
A: -16%

Q: For `O=C(NCCOCc1ccc(Cl)cc1)c1ncn[nH]1`, which inhibition is on record?
A: -4.23%

Q: With `COc1ccc2c(c1OC)C(=O)OC2Nc1nc(-c2ccccc2)cs1` (stereo not given) as the compound, how does the inhibition read?
A: 22.8%

Q: For `CS(=O)(=O)N(CC(=O)N1CCN(c2ccc(F)cc2)CC1)C1CCCCC1`, which inhibition is on record?
A: -13.7%

Q: For `Cc1cccc(NC(=O)c2ccc([N+](=O)[O-])o2)c1`, which inhibition is on record?
A: 47.9% (active)

Q: For `CCOc1ccc(C(CCc2ccccc2)NC(=O)c2ccc(OC)c(OC)c2)cc1OCC` (stereo not given), which inhibition is on record?
A: 0.03%

Q: `CC1CC(C)CN(S(=O)(=O)c2cccc(C(=O)N3C(=O)c4cccc(N)c4C3=O)c2)C1` (stereo not given) was tested. Which inhibition did it give?
A: 37.9% (active)

Q: `O=C(/C=C/c1ccc(Cl)c([N+](=O)[O-])c1)c1ccc(O)cc1` was tested. Which inhibition did it give?
A: 46.2% (active)

Q: How did the inhibition turn out when `O=C(Nc1ccc(Cl)cc1)c1ccsn1` was run?
A: 4.84%

Q: `COC(=O)c1ccccc1NC(=O)C1CCN(S(=O)(=O)c2cc(OC)ccc2OC)CC1` was tested. Which inhibition did it give?
A: -24.9%

Q: Which inhibition does the source give for `CN(C)C(=O)CSc1n[nH]c(-c2ccco2)n1` here?
A: -22.7%

Q: For `COc1ccc(NC(=O)c2cn(-c3ccccc3)nc2SC)cc1`, which inhibition is on record?
A: -1.4%

Q: `CCOC(=O)C(C(=O)OCC)C(C#N)c1ccccc1` (stereo not given) was tested. Which inhibition did it give?
A: -19.7%
